Screening data as filed in PubChem.
B2AR arrestin: recruits beta-arrestin to the human beta2-adrenergic receptor. hit rate 0.02% among 330,000. Potency, µM (top dose mostly 46.1 µM), actives largely listed as activators. beta-arrestin recruitment to beta2AR, cell-based reporter. P07550; active = well fitted activation curve with a large enough effect; inconclusive = small, poorly fitted or top-dose-only effect; note: nearly all actives have a fitted effect of over 65% in size
DRD3 antagonist: D3 dopamine receptor (human) antagonism. max response, negative = inhibition, %. AID 652054. D3R cells, DiscoveRx beta-arrestin luminescence, antagonist mode; hits give low values. hit rate 2.5% among 360,000. P35462; in the data active = max response below about -50%; inconclusive = no clear call, values can overlap the other calls
Target sequence (P35462 whole entry, looked up): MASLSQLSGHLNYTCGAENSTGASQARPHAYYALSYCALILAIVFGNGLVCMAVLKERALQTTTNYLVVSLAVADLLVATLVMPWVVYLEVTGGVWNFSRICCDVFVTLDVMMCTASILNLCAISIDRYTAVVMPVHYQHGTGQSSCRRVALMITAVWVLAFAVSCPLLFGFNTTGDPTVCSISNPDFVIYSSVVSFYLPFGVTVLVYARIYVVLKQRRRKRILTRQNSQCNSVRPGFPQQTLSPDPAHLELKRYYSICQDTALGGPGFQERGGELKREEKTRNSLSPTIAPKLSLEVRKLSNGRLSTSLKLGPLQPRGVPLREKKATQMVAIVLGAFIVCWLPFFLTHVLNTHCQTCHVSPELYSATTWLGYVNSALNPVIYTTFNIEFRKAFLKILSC
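Cells expressing the human receptor were seeded at 1500 cells/well, incubated overnight at 37 degrees C in 5% CO2, then exposed to library compounds with dopamine controls for 90 minutes at 37 degrees C before luminescent detection.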
D3 ag: D3 dopamine receptor (human) agonism | max activation, % | D3R DiscoveRx beta-arrestin cells, luminescence, 90 min | P35462 | hit rate 0.58% among 410,000 | AID 652048; in the data active = max activation above about 30%
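Agonist mode: compounds and dopamine controls were applied to plated cells for 90 min at 37 degrees C after an overnight attachment at 1500 cells/well. Luminescent read-out followed 30 - 60 minutes at room temperature with DiscoveRx detection reagent.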
Giardia kill: kills Giardia lamblia | hit rate 0.15% among 340,000 | Giardia lamblia trophozoite viability | activity change, % at 7.66 µM, hits read low; in the data active = activity change below about -80%; inconclusive = between about -30% and that limit;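 note: parasites exposed to compound for two days anaerobically before the ATP read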
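Luminescent ATP signal served as the viability read-out, measured 15-30 min after adding ATP detection reagent to trophozoites that had been incubated with compounds for 48 hrs at 37 deg C anaerobically at 100 cells/well.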
Each line names hits and unclear results; the compound was inactive in the other large screens. Hits are enriched below; roughly 2.8% of the tested compounds scored in any of these assays.

COP(=O)(OC)OC(c1ccc(Cl)cc1)P(=O)(OC)OC (stereo unspecified)	D3 ag 84 (no result: B2AR arrestin, DRD3 antagonist, Giardia kill)
CC(C)c1ccc(-c2csc3ncnc(N4CCN(C)CC4)c23)cc1	DRD3 antagonist -72
Cc1c(Cl)cccc1NC(=S)NNc1ncc(C(F)(F)F)cc1Cl	DRD3 antagonist -75.5
Nc1nonc1C(=O)OCC(=O)N1CCOCC1	none
CCOC(=O)C1CCN(Cc2ccc(O)c3ncccc23)CC1	B2AR arrestin inconclusive, DRD3 antagonist -93
O=[N+]([O-])c1ccc(O)c(/C=N/Nc2ccc(Cl)nn2)c1	DRD3 antagonist -84
Oc1c(Cl)cc(Cl)cc1/C=N/Nc1ncc(Br)cn1	DRD3 antagonist -107
C(=C\c1ccccc1)/CN1CCN(C(c2cc3ccccc3o2)c2nnnn2C2CCCC2)CC1 (stereo unspecified)	DRD3 antagonist -98.4 (no result: B2AR arrestin, Giardia kill)
Clc1cccc(-n2ncc3c(N4CCN(Cc5ccccc5)CC4)ncnc32)c1	none (no result: B2AR arrestin, DRD3 antagonist, Giardia kill)
COC(=O)c1cc(Nc2nc3ccccc3nc2NS(=O)(=O)c2ccc(C)cc2)ccc1Cl	none (no result: B2AR arrestin, DRD3 antagonist, Giardia kill)
Cc1c(C2Nc3ccccc3NC3=C2C(=O)CC(C)(C)C3)cnn1C (stereo unspecified)	DRD3 antagonist -71
COc1cccc(CN2CCN(Cc3cccc(Oc4ccccc4)c3)CC2)c1OC	DRD3 antagonist -59
COc1ccccc1/C=C/CN1CCC(Oc2cc(C(=O)NC3CC3)ccc2OC)CC1	DRD3 antagonist -77
COc1ccc(Cn2c(SCc3cc(C)ccc3C)nc3cc(OC)c(OC)cc3c2=N)cc1	D3 ag 44
O=C(CSc1nc2ccccc2[nH]1)N1CCN(c2ccccc2)CC1	none
CC(=O)Nc1ccc(/C=C/c2nc(-c3ccccc3O)n(-c3ccccc3)n2)cc1	none (no result: B2AR arrestin, DRD3 antagonist, Giardia kill)
COc1ccc(NC(=O)C2CCCN(C(=O)c3cnn(-c4ccccc4)c3-n3cccc3)C2)cc1 (stereo unspecified)	none (no result: B2AR arrestin, DRD3 antagonist, Giardia kill)
O=C(Cn1c(=O)n(Cc2ccccc2)c(=O)c2oc3ccccc3c21)Nc1ccc(Cl)cc1	none (no result: B2AR arrestin, DRD3 antagonist, Giardia kill)
COc1ccc(NC(=O)c2c(-c3ccc(C)cc3)nnc3ccccc23)cc1Cl	none (no result: B2AR arrestin, DRD3 antagonist, Giardia kill)
Cc1cc(=O)[nH]c(N=N/C(=N/Nc2ccccc2C)c2ccccc2)n1	DRD3 antagonist inconclusive
CC(C)(C)C1CCc2onc(C(=O)Nc3sc4c(c3C#N)CCCC4)c2C1 (stereo unspecified)	none (no result: B2AR arrestin, DRD3 antagonist, Giardia kill)
Fc1ccccc1N1CCN(CC2CC3C=CC2C3)CC1 (stereo unspecified)	DRD3 antagonist -71
COc1cccc(CC2(CO)CCCN(Cc3cn[nH]c3C3CCCCC3)C2)c1 (stereo unspecified)	none
COc1cccc(NC(=O)Nc2ccc(Br)cn2)c1	D3 ag 49
O=C(c1ccc(F)cc1)C1CCN(Cc2ccccc2F)CC1	DRD3 antagonist -112.2 (no result: B2AR arrestin, Giardia kill)
CC(C)N1CCc2c(sc(NC(=S)NC(=O)c3ccccc3)c2C#N)C1	none
O=C(Nc1ccc2nc(SCC(=O)N3CCOCC3)sc2c1)c1cccc(Cl)c1	none (no result: B2AR arrestin, DRD3 antagonist, Giardia kill)
COc1ccc(C2/C=C\CN(C(=O)CC(C)(C)C)C(C)C(=O)N2Cc2ccc(F)cc2)cc1 (stereo unspecified)	none (no result: B2AR arrestin, DRD3 antagonist, D3 ag)
O=C1C(Cc2ccccc2)Nc2ncnc(N3CCN(c4ccccc4)CC3)c2N1Cc1ccc(Br)cc1 (stereo unspecified)	DRD3 antagonist -151
O=[N+]([O-])c1cccc(COc2cccc(CN3CCOCC3)c2)c1	DRD3 antagonist -65 (no result: B2AR arrestin)
COc1ccc2c(c1)c(CC(=O)OCC(=O)O)c(C)n2C(=O)c1ccc(Cl)cc1	DRD3 antagonist -54
Cc1ccc(NC(=S)NC2CCN(Cc3ccccc3)CC2)cc1C	DRD3 antagonist -52
O=C(CCC(=O)N1CCOc2ccc(Cl)cc21)NCc1ccccc1	DRD3 antagonist inconclusive
CCc1ccccc1NS(=O)(=O)c1ccc2c(c1)NC(=O)CC(=O)N2	none
CC1CCN(CCCCOc2ccccc2F)CC1	DRD3 antagonist -81.9, Giardia kill inconclusive
CCOC(=O)C1(CCOc2ccccc2)CCN(C(=O)c2ccc(-n3cccn3)cc2)CC1	none
Cc1ccc(CNC(=O)CC(C)CC2=NS(=O)(=O)c3ccccc3N2)cc1 (stereo unspecified)	none (no result: B2AR arrestin, DRD3 antagonist, Giardia kill)
Cc1ccccc1NC(=O)c1cc(S(=O)(=O)c2ccccc2)ccc1Cl	DRD3 antagonist -52
Cc1ccc(NC(=O)CN2CCN(c3ccccc3F)CC2)cc1F	none (no result: B2AR arrestin, DRD3 antagonist, Giardia kill)
CCOC(=O)C(=CNc1cccnc1Oc1ccc(C)c2c1CCC2)C(=O)OCC	D3 ag 36.9
Cc1ccsc1C(=O)C1CCCN(Cc2cc(F)ccc2-n2cccn2)C1 (stereo unspecified)	DRD3 antagonist -61.7
CC1CCN(C(=O)c2ccc(NC(=O)c3nsc4ccccc34)cc2)CC1	none (no result: B2AR arrestin, DRD3 antagonist, Giardia kill)
COc1ccc(-c2csc(/C(C#N)=C(\O)CSc3nccn3C)n2)cc1OC	DRD3 antagonist -55
Cc1ccccc1Cn1c(=O)n(CCCCC(=O)NCc2ccc3c(c2)OCO3)c(=O)c2ccccc21	none (no result: B2AR arrestin, DRD3 antagonist, Giardia kill)
CC(Oc1ccc(F)cc1)C(=O)Nc1nc(-c2ccccn2)cs1 (stereo unspecified)	DRD3 antagonist -69
COc1ccccc1N1CCN(CCC(=O)Nc2cccc(Cl)c2)CC1	DRD3 antagonist -124
C[C@H](C(=O)OCO/N=[N+](\[O-])N1CCCC1)c1cccc2ccccc12	none (no result: B2AR arrestin, DRD3 antagonist, D3 ag)
Cc1ccc(C2NC(=O)c3c(sc4c3CCN(C)C4)N2)s1 (stereo unspecified)	DRD3 antagonist -55.4
COc1ccc(CN2CCOCC2)cc1OC	none
COc1cc2c(cc1NC(=O)CN(C)Cc1ccc(OC)c(OC)c1)oc1ccccc12	D3 ag 38
O=C(c1ccc(F)cc1)C1CCN(CCn2c(=S)[nH]c3ccccc3c2=O)CC1	none (no result: DRD3 antagonist, Giardia kill)
COc1ccc(CN(Cc2ccccc2)C(=O)Nc2ccccc2)cc1COc1ccc(NC(C)=O)cc1	none (no result: B2AR arrestin, DRD3 antagonist, D3 ag)
CCOC(=O)N1CCC(NCCNC(=O)c2cccc(F)c2)CC1	DRD3 antagonist -112
COc1ccccc1N1CCN(C2CCN(S(=O)(=O)c3ccc4ccccc4c3)CC2)CC1	DRD3 antagonist -54
O=[N+]([O-])c1ccc(/C=N/Nc2ncccc2[N+](=O)[O-])s1	Giardia kill -93 (no result: B2AR arrestin)
O=c1[nH]cnc2sc3c(c12)CCN(Cc1ccccc1)C3	D3 ag 74
Fc1ccccc1NC(=S)NNc1ncc(C(F)(F)F)cc1Cl	none
